Source: PubChem BioAssay
MARV entry inh: blocks Marburg virus binding to or entry into cells | Marburg virus pseudotyped entry inhibition, cell reporter | hit rate 1.8% among 300,000 | Potency, µM (doses to about 37.8 µM), inactives show at the highest dose activity change, negative = inhibition, most hits filed as inhibitors; calls by dose curve; tested in HEK293 cells; further: potency means the concentration at half of the fitted maximal effect
VACV mCherry inh: vaccinia inhibition (mCherry reporter); Vaccinia virus mCherry reporter infection, fluorescence; Potency, µM (highest dose often 36.5 µM), inactives show top-dose activity change, negative = inhibition, actives largely listed as inhibitors; hit rate 0.63% among 310,000; calls by dose curve; tested in A549 cells; further: potency means the concentration at half of the fitted maximal effect; nearly all actives have a fitted effect of over 35% in size
FMDV inh: foot and mouth disease virus antiviral activity | FMDV antiviral cell-based qHTS | Potency, µM (doses to about 57.9 µM), for the others: at the top dose activity change, negative = inhibition, most hits filed as inhibitors | hit rate 1.2% among 410,000 | AID 1159524; calls by dose curve; tested in HEK293T cells; further: read-out not given here; potency means the concentration at half of the fitted maximal effect; nearly all actives have a fitted effect of over 45% in size
Lassa entry inh: Lassa virus entry inhibition; Lassa virus pseudotype entry inhibition, cell reporter; Potency, µM (series often up to 37.9 µM), inactives show at the top dose activity change, negative = inhibition, hits mostly inhibitors; hit rate 1.2% among 300,000; AID 540256; calls by dose curve; tested in HEK293 cells; further: potency means the concentration at half of the fitted maximal effect; nearly all actives have a fitted effect of over 50% in size
Vaccinia Venus: inhibitors of vaccinia virus (Venus reporter) | Vaccinia virus Venus reporter expression, fluorescence | Potency, µM (series often up to 36.5 µM), inactives show top-dose activity change, negative = inhibition, usual class: inhibitors | hit rate 0.46% among 330,000; calls by dose curve; tested in A549 cells; further: potency means the concentration at half of the fitted maximal effect; nearly all actives have a fitted effect of over 30% in size
HCMV inh: blocks human cytomegalovirus replication. HFF cells, HCMV-luciferase reporter, 72 h; stronger effect = lower value. AID 1259415. hit rate 4.5% among 410,000. activity change, negative = inhibition, % at 57.5 µM; in the data active means activity change below about -60%; inconclusive means no clear call, values can overlap the other calls; inactive means above about -39%
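Luciferase read-out from HCMV-luciferase-infected HFFs (MOI 1 PFU/cell) 72 h post infection at 37C; compounds added after 16 h cell attachment; activity normalized between buffer-only basal and Salinomycin (10uM) inhibitor controls.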
Starred values were filed as active, the others as inactive; [ ] = dose if it differs, or a comment. In the library only some 6.5% were active in any assay of this set; here they are far more common. On the % scale 0 is the no-effect control and ±100 the full control effect.

How did Cc1cc(CN(C)C(=O)c2ccc(OC3CCN(CCc4ccccc4)CC3)cc2)on1 do in these assays?
MARV entry inh: 3.2µM*; VACV mCherry inh: inactive; FMDV inh: 0%; Lassa entry inh: 24%[46.1 µM]; Vaccinia Venus: -18%; HCMV inh: 8

How did O=C1C(=O)N(C(C(=O)NCc2ccccc2)C2CCCC2)c2ccccc21 (centres undefined) do in these assays?
HCMV inh: -9

How did O=C(NC(=S)Nc1cccc(NC(=S)NC(=O)c2ccco2)n1)c1ccco1 do in these assays?
MARV entry inh: 9%[46.1 µM]; VACV mCherry inh: -14%; FMDV inh: 51%; Lassa entry inh: 10%; Vaccinia Venus: -13%; HCMV inh: -116*

What do the screens show for `COCCn1c(SCC(=O)Nc2cc(C)on2)nnc1C(C)C`?
MARV entry inh: 13%[46.1 µM]; VACV mCherry inh: -13%; FMDV inh: 5%; Lassa entry inh: 4%; Vaccinia Venus: -6%; HCMV inh: -6

What do the screens show for `Cc1ccc(C(=O)C(c2ccccc2)N2Cc3ccccc3C2=N)cc1` (centres undefined)?
MARV entry inh: inconclusive; VACV mCherry inh: -25%; FMDV inh: 32µM*; Lassa entry inh: inconclusive; Vaccinia Venus: inconclusive

Results for CCOC(=O)c1c(C)[nH]c(C(=O)N/N=C/c2ccc(OC)c(OC)c2)c1C ?
FMDV inh: 4%; HCMV inh: -26

How did Cc1cc(-n2c(C)cc(C(=O)CCl)c2C)no1 do in these assays?
MARV entry inh: 2.8µM*; VACV mCherry inh: -28%; FMDV inh: 22µM*; Lassa entry inh: inconclusive; Vaccinia Venus: inconclusive; HCMV inh: -96*

How did Cc1ccc(C)c(S(=O)(=O)N2CCCOC2CNC(=O)C(=O)NCCc2ccccc2)c1 (centres undefined) do in these assays?
MARV entry inh: inconclusive; VACV mCherry inh: -9%; FMDV inh: -8%; Lassa entry inh: inconclusive; Vaccinia Venus: -30%; HCMV inh: inconclusive

What do the screens show for `CN(C(=O)CSc1cc(C(=O)c2nccn2C)c2ccccc2n1)c1ccccc1`?
MARV entry inh: inconclusive; VACV mCherry inh: -15%; FMDV inh: 10%; Lassa entry inh: 2%; Vaccinia Venus: -6%; HCMV inh: -99*

How did Cc1cc(Cl)ccc1NC(=O)CCS(=O)(=O)c1cc2c(cc1C)NC(=O)CO2 do in these assays?
VACV mCherry inh: -6%; FMDV inh: 3%; Lassa entry inh: 18%[46.1 µM]; Vaccinia Venus: -10%; HCMV inh: -23

Results for O=C(NCCC1CCCCN1S(=O)(=O)c1ccc(F)cc1)C(=O)Nc1ccccc1 (centres undefined) ?
MARV entry inh: -25%; VACV mCherry inh: -18%; FMDV inh: -2%; Lassa entry inh: -23%; Vaccinia Venus: -10%; HCMV inh: 6

Results for CN(C(=O)COc1cc(=O)n(C)c2ccccc12)c1cccc(Cl)c1 ?
VACV mCherry inh: -11%; FMDV inh: -24%; Vaccinia Venus: 0%; HCMV inh: -32

How did N=c1c(C(=O)NCc2ccco2)cc2c(=O)n3ccccc3nc2n1CCc1ccccc1 do in these assays?
MARV entry inh: inconclusive; FMDV inh: -23%; Lassa entry inh: inconclusive; Vaccinia Venus: -1%; HCMV inh: inconclusive

Results for CCCCNC(=O)C1(C)CCC(=O)N1CCCn1ccnc1 (centres undefined) ?
VACV mCherry inh: inactive; FMDV inh: -5%; Vaccinia Venus: 4%; HCMV inh: -71*

Results for Cc1cccc(OCCN2C(=O)C(=O)c3cccc(C)c32)c1 ?
MARV entry inh: inconclusive; VACV mCherry inh: -1%; FMDV inh: -9%; Lassa entry inh: 12%; Vaccinia Venus: -9%; HCMV inh: -31

How did C=C(c1ccc2cc(OC)ccc2c1)[C@H](C#N)C1CCCC1 do in these assays?
HCMV inh: -22

How did CC1=C(c2ccc(Cl)cc2)S(=O)(=O)NC1=NCCCN1CCN(c2cc(C)ccc2C)CC1 do in these assays?
MARV entry inh: -12%[46.1 µM]; VACV mCherry inh: 10µM*; FMDV inh: inconclusive; Lassa entry inh: -17%[46.1 µM]; Vaccinia Venus: 11µM*; HCMV inh: -100*

How did Cc1ccc(C(C)C)c(OCC(O)CN2CCc3ccccc3C2)c1 (centres undefined) do in these assays?
MARV entry inh: inconclusive; VACV mCherry inh: 10µM*; FMDV inh: inconclusive; Lassa entry inh: inconclusive; Vaccinia Venus: inconclusive; HCMV inh: -17
